This excerpt belongs to a sample that is enriched for hits.
Dicer inh – human Dicer pre-microRNA cleavage inhibition | Q9UPY3 | cat-ELCCA pre-miR-21 Dicer processing, chemiluminescence; stronger effect = higher value | z-score at 25 µM | actives 6% (n = 47,000); in the data active means z-score above about 3, passing the limit was not always enough;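 further: plate controls were vehicle for no effect and no enzyme for full effect; higher signal means more uncleaved substrate so more Dicer inhibition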
Active calls of the source: *.

SMILES	Dicer inh
Cc1nc(-c2ccccc2)sc1C(=O)Nc1ccc2ccccc2n1	-0.5
CC(C)(C)NS(=O)(=O)c1cc2c(c([N+](=O)[O-])c1)-c1c(cc(S(=O)(=O)NC(C)(C)C)cc1[N+](=O)[O-])C2=O	0.3
O=c1c(Oc2ccccc2Cl)c(C(F)(F)F)oc2cc(O)ccc12	3.3*
N#C/C(=C\Nc1ccc2c(c1)OCCO2)S(=O)(=O)c1ccc(C(F)(F)F)cn1	-0.25
COc1ccc(Cc2nnc(Nc3ccc(Cl)cc3Cl)o2)cc1OC	3.9*
CCOC(=O)c1c(C)nn(-c2ccc(N)cc2)c1C	0.86
Cc1ccc(Nc2cc(C)nc3ccc(C)cc23)cc1	-0.61
Cc1ccc(C2CC(=O)C=C(NC3Cc4ccccc4C3)C2)cc1 (stereo unspecified)	1.1
CC(C)n1cc(C(N)=S)c(=O)n(Cc2ccccc2)c1=O	-0.58
CCCC1=C(C(=O)OCC)C(c2ccc(O)cc2)n2c(nc3ccccc32)N1 (stereo unspecified)	3.6*
CC(C)(C)C(=O)NC(=S)Nc1cc(C(F)(F)F)cc(C(F)(F)F)c1	0.72
Cc1cc(C)c2c(N)c(C(=O)c3ccc(-c4ccccc4)cc3)sc2n1	-1.3
CSc1sc(C(=O)Nc2ccccc2Cl)cc1-c1nc(-c2ccc(Cl)cc2)cs1	1.1
COc1ccc(OCCN)cc1	-0.31
Cc1ccc(-c2nc3ccccc3o2)cc1N	-0.44
CCCN1C(=O)C2(/C(=C(/O)c3ccc(C)cc3)C(=O)C(=O)N2CCCN(C)C)c2ccccc21 (stereo unspecified)	0.61
Cc1ccc2ncnc(NC(CC(C)C)C(=O)O)c2c1 (stereo unspecified)	-0.97
COC(=O)c1cccc2c1-c1ccccc1C2=O	-0.9
Cc1ccc2nc(Cc3nc4ccc(C)cc4[nH]3)[nH]c2c1	-1.7
CCN(CC)CCCNC(=O)c1sc2ccccc2c1Cl	-0.79
O=C(c1nn2c(C(F)(F)F)cc(-c3ccc(F)cc3)nc2c1Cl)N1CCOCC1	4.2*
CCn1c(CN2c3ccccc3Sc3ccccc32)n[nH]c1=S	0.6
Cc1c2c(=O)n(-c3nc4ccccc4s3)n(Cc3ccccc3)c2cc(=O)n1Cc1ccco1	-1.4
O=C1C2C3c4ccccc4C(C(=O)O)(c4ccccc43)C2C(=O)N1Cc1ccccc1 (stereo unspecified)	1.6
CN(C)CCCNCc1cccn1C	3.1*
SMILES	Dicer inh
O=c1c(-c2nc3ccccc3s2)coc2c(CN3CCCCC3)c(O)ccc12	0.4
CCc1nnc(NC(=O)COc2ccc(Br)cc2)s1	1.1
Cc1ccc2oc(=O)n(CCC#N)c2c1	-0.44
Cc1ccc(SC(=O)N2CCOCC2)cc1	-0.58
COc1ccc(-c2[nH]c(SCc3ccccc3)nc(=S)c2C#N)cc1	0.83
CCOC(=O)C1=C(C)NC2=C(C(=O)CC(C)(C)C2)C1c1ccc(OC(C)=O)cc1 (stereo unspecified)	6.8*
Cc1nc(-c2ccc3c(c2)OCC3)sc1C(=O)Nc1ccc2c(c1)OCCO2	-2
CCCN1C(=O)C(O)(CC(=O)c2cc(OC)ccc2OC)c2cc(Br)ccc21 (stereo unspecified)	-0.9
O=C(CSc1nc2ccccc2nc1N1CCCC1)Nc1ccc(Cl)cc1	2.5
CC(C)(C)c1ccc(OCc2nnc(N)s2)cc1	4*
O=C(NCC1CCCO1)C1Sc2nnc(-c3ccccc3)n2NC1c1ccc(Cl)cc1 (stereo unspecified)	1.7
O=C(O)CCSc1nnc2sc3ccccc3n12	0.75
COc1ccc(NC(=O)OC(C)C)cc1	3.5*
CC1=C(C(=O)OC(C)C)C(c2ccncc2)C2=C(CC(c3ccccc3)CC2=O)N1 (stereo unspecified)	1.2
CC(C)Oc1ccc(C2Nc3ccccc3NC3=C2C(=O)CC(C)(C)C3)cc1 (stereo unspecified)	-1.9
CNS(=O)(=O)c1ccc(C)c(-c2nnc3c4ccccc4c(C)nn23)c1	4.5*
CCOC(=O)c1cnn(-c2c(Cl)cc(Cl)cc2Cl)c1C	-0.52
Cc1ccc(C)c(C(Nc2ccccn2)c2ccc3cccnc3c2O)c1 (stereo unspecified)	9
COc1ccc(NC(=O)c2cnn3c2NC(c2ccco2)CC3C(F)(F)F)cc1OC (stereo unspecified)	4.6*
Cc1onc(-c2ccccc2Cl)c1C(=O)N1CCOC(c2ccccc2)C1C (stereo unspecified)	-0.25
CSc1nsc(SCC(=O)N2CCCc3ccccc32)n1	-1.6
Brc1ccc(CN2CCN(Cc3c[nH]c4ccccc34)CC2)cc1	2.7
O=C1NC(=S)N/C1=C/c1cccs1	4.1*
O=C1ON=C(c2ccccc2)/C1=C/c1ccc(Cl)cc1Cl	0.04
CCc1ccc2c(c1)sc1ncc(-c3ccccc3)c(=O)n12	-1.1
SMILES	Dicer inh
C=CCSc1nc(C)c2ccccc2n1	-0.47
O=C(O)c1cccc2cccc(C(=O)O)c12	3.9*
COC(=O)c1cnc(N2CCN(c3ncc(C(=O)OC)c(C(F)(F)F)n3)CC2)nc1C(F)(F)F	-0.64
CCOC(=O)COc1ccc2c(C)c(Cc3c(Cl)cccc3Cl)c(=O)oc2c1	3.3*
CCOC(=O)c1ccc(NC(N)=S)cc1	-0.12
O=C(Cn1nc2sc3ccccc3n2c(=O)c1=O)c1ccc(Cl)cc1	7.1
Oc1ccc2ccccc2c1CN1CCc2ccccc2C1	3.6*
COc1cccc(C2Nc3c(C)cccc3-c3cc(C)nn32)c1OC (stereo unspecified)	0.22
COc1ccc(NC(=O)Nc2nnc(COc3ccccc3F)s2)cc1	3.5*
CCSC1=C(C#N)C(c2ccc(C)cc2)CC(=O)N1 (stereo unspecified)	1.6
CCOC(=O)c1c(N2C(=O)CSCC2=O)sc2c1CCCC2	-0.06
Clc1ccccc1OCCSc1nc2ccccc2[nH]1	0.11
Cc1cc(C)nc(SCC(=O)c2ccccc2)n1	-0.31
CC(C)n1cc(-c2noc(-c3cccs3)n2)c(=O)n(Cc2ccccc2)c1=O	3.1*
CCCN1C(=O)C(O)(CC(=O)c2ccc(C)s2)c2ccccc21 (stereo unspecified)	-0.54
CCCc1n(CC(O)COc2ccc(F)cc2)c2ccccc2[n+]1C (stereo unspecified)	3.7*
C=CCSc1nc2c(c(=O)n1CC)C1(CCCC1)Cc1ccccc1-2	-0.82
c1ccc(Nc2nnc(-c3cccc4ccccc34)o2)cc1	0.59
O=C1c2ccccc2C(=O)N1CN1CCN(C(c2ccccc2)c2ccccc2)CC1	0.49
COC(=O)C1=C(C)N(Cc2cccnc2)C(=O)C1	-0.1
Cn1c(Oc2ccc(F)cc2)nc2c1c(=O)n(Cc1ccccc1)c(=O)n2C	0.4
N#CCCN(CN1C(=O)C(=O)c2cc(Br)ccc21)C1CCCCC1	-3.1
CCn1c(-c2oc3nc(-c4ccccc4)cc(-c4ccco4)c3c2N)n[nH]c1=S	-1.4
O=C(O)c1cc(Cl)ccc1I	-1.5
CSC1=C(C#N)C(c2cccc(Oc3ccccc3)c2)CC(=O)N1 (stereo unspecified)	1
CC1=C(C(=O)OC(C)C)C(c2ccc(F)cc2)C2=C(CC(c3cccs3)CC2=O)N1 (stereo unspecified)	0.94
COc1ccc(C2N=C(N)Nc3nc4ccccc4n32)c(OC)c1 (stereo unspecified)	0.18

Bioassay records: PubChem BioAssay, Center for Chemical Genomics, University of Michigan
